The source of these data is PubChem BioAssay (EPA / NIEHS).

Each structure is given as a SMILES string. The source made the active and inactive calls. How the source made its calls: active means hit-call score of the fitted dose curve at least 0.9, where 1 is the maximum; inactive means score below 0.9.

The nature of test [1]: ATG_CRE_CIS: Attagene CIS-FACTORIAL HepG2 Assay for human cAMP Responsive Element (CRE) binding protein 3 (AID 2282926). The note with it: HepG2 CRE cis-reporter, Attagene multiplexed mRNA; actives raise or lower the signal. The procedure, abridged: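 HepG2 cells transiently transfected with cis-element-driven multiple reporter transcription units; CRE reporter mRNA measured 24 h after dosing by RT-PCR, 6-FAM labelling, HpaI digestion and capillary electrophoresis. Bidirectional fit versus DMSO baseline.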

The target of test [2] is CCAAT/enhancer-binding protein beta (Homo sapiens) (UniProt P17676). Briefly: ATG_C_EBP_CIS: Attagene CIS-FACTORIAL HepG2 Assay for human CCAAT/Enhancer Binding Protein (C/EBP) beta (AID 2282927). The note with it: HepG2 Attagene cis-factorial transcription factor reporter; actives raise or lower the signal. The procedure, abridged:
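HepG2 transiently transfected with multiplexed reporter units under cis-regulatory promoters reporting endogenous C/EBPb activity. After 24 h exposure, reporter mRNA assayed by RT-PCR, fluorescent labelling, HpaI digestion and capillary electrophoresis; bidirectional fitting versus DMSO.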

Test [3] in a line: ATG_DR4_LXR_CIS: Attagene CIS-FACTORIAL HepG2 Assay for human Liver X Receptor (LXR), DR4 submotif (AID 2282929). The note with it: HepG2 Attagene DR4 cis-reporter, mRNA transcription; actives raise or lower the signal. An outline of the steps:
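DR4 cis-reporter in HepG2, 24 h exposure. Detection: RT-PCR, 6-FAM labelling, CE fragment analysis. Endpoint fitted bidirectionally, DMSO = baseline.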

The nature of test [4]: ATG_AP_2_CIS: Attagene CIS-FACTORIAL HepG2 Assay for human Activator Protein 2 (AP-2) (AID 2282932). The note with it: HepG2 AP-2 cis-reporter, Attagene transcription factor profiling; actives raise or lower the signal. An outline of the steps:
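HepG2 cells transiently transfected with cis-element reporter units and exposed for 24 h. Reporter mRNA measured by RT-PCR, FAM labelling, HpaI digestion and capillary electrophoresis. Changes in either direction fitted relative to DMSO.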

The nature of test [5]: ATG_BRE_CIS: Attagene CIS-FACTORIAL HepG2 Assay for human Bone Morphogenetic Protein (BMP) Response Element (BRE) (AID 2282933). The note with it: HepG2 BMP response element reporter, Attagene transcription factor profiling; actives raise or lower the signal. An outline of the steps:
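HepG2 cells transiently transfected with CIS reporter units (endogenous TF activity, BMP response element), dosed 24 h. Reporter mRNA quantified by RT-PCR, fluorescent labelling and capillary electrophoresis; bidirectional fit vs DMSO baseline.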

The target in test [6] is Transcription factor E2F1 (Homo sapiens) (UniProt Q01094). Briefly: ATG_E2F_CIS: Attagene CIS-FACTORIAL HepG2 Assay for human E2F Transcription Factor 1 (AID 2282935). The note with it: HepG2 Attagene cis-reporter, E2F reporter RNA transcripts; actives raise or lower the signal. The procedure, abridged:
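Endogenous E2F1 activity read through cis-promoter reporter units transfected into HepG2. After 24 h compound treatment, reporter mRNA measured by RT-PCR, HpaI digestion and capillary electrophoresis. Bidirectional fit versus DMSO.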

Test [7] can be described thus: ATG_EGR_CIS: Attagene CIS-FACTORIAL HepG2 Assay for human Early Growth Response 1 (EGR1) (AID 2282938). The note with it: HepG2 Attagene CIS-FACTORIAL EGR reporter mRNA; actives raise or lower the signal. The procedure, abridged: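 Endpoint derived by bidirectional fitting versus DMSO vehicle. Method: cis-promoter reporter units transfected into HepG2, 24 h dosing, RNA isolation, RT-PCR with 6-FAM primer extension and HpaI digestion, then capillary electrophoresis fluorescence detection.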

Test [8] can be described thus: ATG_M_19_CIS: Attagene CIS-FACTORIAL HepG2 Assay for M19 Transcription Factor (Internal Marker) (AID 2282939). The note with it: HepG2 Attagene CIS-FACTORIAL M19 internal marker reporter; actives raise or lower the signal. An outline of the steps: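 HepG2 cells transiently transfected with cis-regulated multiplexed reporter units, dosed 24 h. Reporter mRNA quantified by RT-PCR and capillary electrophoresis; internal background marker fitted bidirectionally versus DMSO.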

Test [9] in a line: ATG_Ets_CIS: Attagene CIS-FACTORIAL HepG2 Assay for human Erythroblast Transformation Specific (ETS) (AID 2282941). The note with it: HepG2 ETS cis-reporter transcription, actives raise or lower the signal. An outline of the steps:
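Steps: transfect HepG2 with multiple reporter units; treat compound 24 h; isolate RNA, DNase-treat, reverse-transcribe; PCR-amplify, label with 6-FAM, digest with HpaI; separate by capillary electrophoresis. Activity fitted both directions versus DMSO.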

The target of test [10] is Hepatocyte nuclear factor 3-beta (Homo sapiens) (UniProt Q9Y261). Briefly: ATG_FoxA2_CIS: Attagene CIS-FACTORIAL HepG2 Assay for human Forkhead box A2 (FOXA2) (AID 2282942). The note with it: HepG2 cis-reporter transcription factor activity, 24 h; actives raise or lower the signal. The procedure, abridged: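 Measured: reporter mRNA induction or loss in HepG2 transiently carrying multiple cis-regulated reporter units, 24 h after dosing. Quantified by RT-PCR plus capillary electrophoresis, normalised to DMSO.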
Hepatocyte nuclear factor 3-beta (Homo sapiens), sequence (Q9Y261 whole entry, looked up): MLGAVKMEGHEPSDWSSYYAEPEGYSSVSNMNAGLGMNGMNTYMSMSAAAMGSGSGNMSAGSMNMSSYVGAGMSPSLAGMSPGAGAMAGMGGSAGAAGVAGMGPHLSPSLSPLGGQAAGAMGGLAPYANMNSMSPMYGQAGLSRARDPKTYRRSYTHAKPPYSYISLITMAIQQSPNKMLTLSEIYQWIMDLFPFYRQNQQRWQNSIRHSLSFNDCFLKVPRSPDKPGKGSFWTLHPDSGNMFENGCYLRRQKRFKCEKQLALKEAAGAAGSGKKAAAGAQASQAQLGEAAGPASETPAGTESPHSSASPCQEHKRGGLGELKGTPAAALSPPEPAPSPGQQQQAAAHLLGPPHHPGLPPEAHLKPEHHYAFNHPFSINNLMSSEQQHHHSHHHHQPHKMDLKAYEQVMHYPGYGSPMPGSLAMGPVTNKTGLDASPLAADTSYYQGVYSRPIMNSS

A short description of test [11]: ATG_FoxO_CIS: Attagene CIS-FACTORIAL HepG2 Assay for human Forkhead box O (FoxO) (AID 2282943). The note with it: HepG2 Attagene cis-reporter, FoxO element, mRNA; actives raise or lower the signal. The procedure, abridged: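 HepG2 cells transiently transfected with cis-element-driven reporter units report endogenous FoxO activity. After 24 h chemical exposure, reporter mRNA quantified by RT-PCR, fluorescent labeling, HpaI digestion and capillary electrophoresis; bidirectional fit versus DMSO.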

Test [12] can be described thus: ATG_GATA_CIS: Attagene CIS-FACTORIAL HepG2 Assay for human GATA Binding Protein (AID 2282944). The note with it: HepG2 GATA cis-element reporter, Attagene multiplex mRNA; actives raise or lower the signal. An outline of the steps: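 HepG2 cells transiently transfected with multiplexed cis-element reporter units measure endogenous GATA activity; after 24 h compound exposure, reporter mRNA quantified by RT-PCR and capillary electrophoresis. Changes fitted in both directions vs DMSO.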

The nature of test [13]: ATG_GLI_CIS: Attagene CIS-FACTORIAL HepG2 Assay for human Zinc Finger Protein GLI1 (AID 2282945). The note with it: HepG2, Attagene cis-factorial reporter mRNA, GLI element; actives raise or lower the signal. An outline of the steps: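 Transiently transfected HepG2 cells report endogenous transcription factor activity via cis-element-driven reporter units. After 24 h compound exposure, reporter mRNA was measured by RT-PCR with capillary electrophoresis; bidirectional fitting against DMSO baseline.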

Test [14] can be described thus: ATG_M_06_CIS: Attagene CIS-FACTORIAL HepG2 Assay for M06 Transcription Factor (Internal Marker) (AID 2282950). The note with it: HepG2 Attagene CIS-FACTORIAL M06 internal marker reporter; actives raise or lower the signal. An outline of the steps:
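Internal background marker within multiplexed cis-reporter HepG2 system. Cells transiently transfected, dosed 24 h; reporter mRNA measured by RT-PCR, HpaI digestion and capillary electrophoresis. Bidirectional fit relative to DMSO.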

Test [15] deals with Hepatocyte nuclear factor 6 (Homo sapiens) (UniProt Q9UBC0). Description: ATG_HNF6_CIS: Attagene CIS-FACTORIAL HepG2 Assay for human Hepatocyte Nuclear Factor 6 (HNF6) (AID 2282952). The note with it: HepG2 Attagene cis-factorial HNF6 reporter transcription; actives raise or lower the signal. An outline of the steps:
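HepG2 cells transiently transfected with cis-element-driven multiplexed reporter units measuring endogenous transcription factor activity. After 24 h exposure, reporter mRNA quantified by RT-PCR, FAM-labelled fragments and capillary electrophoresis; bidirectional fitting versus DMSO.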

Test [16] can be described thus: ATG_MRE_CIS: Attagene CIS-FACTORIAL HepG2 Assay for human Metal Responsive Element (MRE) (AID 2282954). The note with it: HepG2 MRE cis-reporter transcription, Attagene multiplex; actives raise or lower the signal. An outline of the steps:
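HepG2 cells transiently transfected with cis-element-driven reporter units; mRNA measured 24 h after dosing. Reporter transcripts quantified by RT-PCR, FAM labelling, HpaI digestion and capillary electrophoresis; bidirectional fit versus DMSO.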

The target in test [17] is Paired box protein Pax-6 (Homo sapiens) (UniProt P26367). Description: ATG_Pax6_CIS: Attagene CIS-FACTORIAL HepG2 Assay for human Paired Box 6 (PAX6) (AID 2282956). The note with it: HepG2 CIS-FACTORIAL PAX6 reporter transcription, RNA readout; actives raise or lower the signal. An outline of the steps:
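Transient MRTU transfection of HepG2 → compound exposure 24 h → TriZol RNA, oligo(dT) RT → PCR, 6-FAM primer extension, HpaI cut → capillary electrophoresis; activity fitted both directions against DMSO.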

Test [18] in a line: ATG_PXRE_CIS: Attagene CIS-FACTORIAL HepG2 Assay for human Pregnane X Receptor Element (PXRE) (AID 2282957). The note with it: HepG2 Attagene CIS-FACTORIAL PXRE reporter, mRNA; actives raise or lower the signal. The procedure, abridged: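 HepG2 cells transiently transfected with cis-element-driven multiplexed reporter units; after 24 h chemical exposure, reporter mRNA measured by RT-PCR, 6-FAM labelling, HpaI digestion and capillary electrophoresis. Bidirectional fitting relative to DMSO.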

A short description of test [19]: ATG_Sox_CIS: Attagene CIS-FACTORIAL HepG2 Assay for human SRY-box transcription factor (SOX) (AID 2282960). The note with it: HepG2 Attagene cis-factorial SOX reporter, mRNA; actives raise or lower the signal. An outline of the steps:
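Gain- or loss-of-signal endpoint, fitted bidirectionally with DMSO as negative control. Based on reporter mRNA from transfected HepG2 cells harvested 24 h post-treatment and quantified via RT-PCR and capillary electrophoresis.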

Paired box protein Pax-6 (Homo sapiens), sequence (P26367 whole entry, looked up): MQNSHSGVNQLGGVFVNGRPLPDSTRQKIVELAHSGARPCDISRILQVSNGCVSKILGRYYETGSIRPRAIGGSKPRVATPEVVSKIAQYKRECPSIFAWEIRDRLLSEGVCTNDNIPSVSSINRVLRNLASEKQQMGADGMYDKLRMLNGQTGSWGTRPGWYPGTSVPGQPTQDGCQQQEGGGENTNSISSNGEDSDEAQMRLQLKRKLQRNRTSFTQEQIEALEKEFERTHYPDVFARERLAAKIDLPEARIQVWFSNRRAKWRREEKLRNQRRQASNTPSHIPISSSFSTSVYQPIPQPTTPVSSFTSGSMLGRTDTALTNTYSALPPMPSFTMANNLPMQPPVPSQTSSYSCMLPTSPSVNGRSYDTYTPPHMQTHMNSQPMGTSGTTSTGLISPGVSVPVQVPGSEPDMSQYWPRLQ
Transcription factor E2F1 (Homo sapiens), sequence (Q01094 whole entry, looked up): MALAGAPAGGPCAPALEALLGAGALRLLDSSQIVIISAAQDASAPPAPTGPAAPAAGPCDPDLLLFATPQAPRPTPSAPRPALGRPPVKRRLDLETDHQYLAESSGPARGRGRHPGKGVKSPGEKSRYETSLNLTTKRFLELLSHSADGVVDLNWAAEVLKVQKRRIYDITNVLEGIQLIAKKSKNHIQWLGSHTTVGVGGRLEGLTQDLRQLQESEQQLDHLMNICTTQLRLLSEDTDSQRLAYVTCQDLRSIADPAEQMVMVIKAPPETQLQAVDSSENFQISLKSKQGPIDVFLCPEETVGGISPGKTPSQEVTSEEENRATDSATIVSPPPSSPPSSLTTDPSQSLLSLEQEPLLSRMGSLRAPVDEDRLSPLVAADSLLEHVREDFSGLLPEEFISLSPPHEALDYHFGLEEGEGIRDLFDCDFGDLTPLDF
Hepatocyte nuclear factor 6 (Homo sapiens), sequence (Q9UBC0 whole entry, looked up, the tested form may be a part): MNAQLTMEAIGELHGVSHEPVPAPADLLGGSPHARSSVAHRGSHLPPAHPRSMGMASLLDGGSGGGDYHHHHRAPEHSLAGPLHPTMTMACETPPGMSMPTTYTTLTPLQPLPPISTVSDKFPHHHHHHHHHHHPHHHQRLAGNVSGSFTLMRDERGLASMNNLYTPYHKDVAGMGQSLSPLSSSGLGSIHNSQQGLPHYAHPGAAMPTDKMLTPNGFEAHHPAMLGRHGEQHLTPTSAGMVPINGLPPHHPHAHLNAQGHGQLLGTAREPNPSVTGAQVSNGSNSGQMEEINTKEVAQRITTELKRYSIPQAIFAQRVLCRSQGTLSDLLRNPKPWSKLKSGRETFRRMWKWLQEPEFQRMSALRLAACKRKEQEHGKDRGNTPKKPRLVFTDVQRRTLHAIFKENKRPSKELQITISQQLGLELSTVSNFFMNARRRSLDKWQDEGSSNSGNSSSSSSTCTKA
CCAAT/enhancer-binding protein beta (Homo sapiens), sequence (P17676 whole entry, looked up): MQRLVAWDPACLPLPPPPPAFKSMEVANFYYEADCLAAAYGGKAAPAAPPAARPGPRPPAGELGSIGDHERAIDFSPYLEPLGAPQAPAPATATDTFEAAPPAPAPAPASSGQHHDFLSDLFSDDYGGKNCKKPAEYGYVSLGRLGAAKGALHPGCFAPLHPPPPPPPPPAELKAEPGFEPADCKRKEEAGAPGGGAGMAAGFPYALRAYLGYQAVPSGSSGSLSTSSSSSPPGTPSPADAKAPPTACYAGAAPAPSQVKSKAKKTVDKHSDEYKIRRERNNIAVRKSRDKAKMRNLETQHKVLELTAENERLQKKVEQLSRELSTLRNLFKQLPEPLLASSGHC

As usually defined, the AC50 is the concentration at which the activity in the assay is half-maximal. Consider `C=CCc1ccc(OC(=O)Cc2ccccc2)c(OC)c1`, for which the call in test [1], in test [2], in [3], in [4], in test [5] and in test [6] was inactive. The result in test [7], in test [8], in test [9], in test [10], in [11] and in [12] was inactive. In addition, the molecule was classed as inactive in test [13], in test [14], in test [15], in [16], in [17] and in [19]. Besides, the half-maximal activity concentration (AC50) in test [18] was 8.28 µM (active).

Consider `CN(N=O)c1ccccc1`, for which the molecule was called inactive in test [1], in test [2], in test [3], in test [4], in [5] and in [6]. Further, the molecule was classed as inactive in [7], in test [8], in test [9], in [10], in test [11] and in test [12]. Also, the outcome in test [13], in test [14], in test [15], in test [16], in test [17] and in [18] was inactive. The molecule was called inactive in test [19].

For `C[N+](C)(C)CC(=O)[O-]`, the result in test [1], in [2], in test [3], in test [4], in test [5] and in test [6] was inactive. Moreover, the molecule was classed as inactive in [7], in test [8], in [9], in test [10], in test [11] and in [12]. In addition, the outcome in test [13], in test [14], in test [15], in test [16], in [17] and in test [18] was inactive. The molecule was called inactive in test [19].

For the molecule `COc1ccc(CO)cc1`, the molecule was classed as inactive in test [1], in test [2], in test [3], in test [4], in [5] and in test [6]. Further, the molecule was classed as inactive in test [7], in test [8], in [9], in test [10], in test [11] and in [12]. In addition, the molecule was called inactive in test [13], in test [14], in test [15], in test [16], in test [17] and in [18]. In addition, the molecule was called inactive in test [19].

With `CC(C)c1ccc(O)cc1`, the molecule was classed as inactive in test [1], in [2], in test [4], in test [5], in test [6] and in test [7]. Moreover, the molecule was classed as inactive in test [8], in test [9], in [10], in [11], in [12] and in test [13]. The molecule was classed as inactive in test [14], in [15], in test [16], in test [17] and in test [19]. The concentration at half-maximal activity (AC50) in [3] is 140 µM (active); in test [18], 33.6 µM (active).
